Reference: PubChem BioAssay AID1210 (NMMLSC, 2008)
Activity calls are given as the source filed them.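 The calls were made as follows: active = blocks over 70% of labeled estradiol binding at 10 µM, or over a set limit at 100 nM; inactive = the rest.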

Biological target: Estrogen receptor beta (Homo sapiens) (UniProt Q92731)
Experiment: ERbeta ligand binders by competition, primary screen, cell-based, Cos7 ERbeta-GFP, flow cytometry (AID 1210);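 also: 0% = DMSO vehicle wells and 100% = complete loss of labeled estradiol signal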
Settings: fluorescent estrogen binding, stronger effect = higher value
[1] = ligand binding inhibition, at 0.1 µM

Sequence of Estrogen receptor beta (Homo sapiens) (Q92731 whole entry, looked up): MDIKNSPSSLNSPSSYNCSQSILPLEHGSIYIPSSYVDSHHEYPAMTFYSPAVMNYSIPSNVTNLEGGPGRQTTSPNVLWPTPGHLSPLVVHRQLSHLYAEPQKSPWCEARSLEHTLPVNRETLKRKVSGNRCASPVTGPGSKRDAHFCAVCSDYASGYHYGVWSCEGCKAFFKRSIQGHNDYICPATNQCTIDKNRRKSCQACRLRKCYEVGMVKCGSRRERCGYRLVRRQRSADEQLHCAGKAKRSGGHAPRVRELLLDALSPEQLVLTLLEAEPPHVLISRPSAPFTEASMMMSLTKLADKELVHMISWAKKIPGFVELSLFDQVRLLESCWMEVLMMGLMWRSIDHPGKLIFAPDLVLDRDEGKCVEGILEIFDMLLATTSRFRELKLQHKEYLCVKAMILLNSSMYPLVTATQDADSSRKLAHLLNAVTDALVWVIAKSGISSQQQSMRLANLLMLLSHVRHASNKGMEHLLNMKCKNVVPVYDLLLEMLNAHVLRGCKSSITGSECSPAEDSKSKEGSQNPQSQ

| SMILES | inhibition (at 10 µM) | inhibition [1] |
| --- | --- | --- |
| Cn1cccc1/C=C1\SC(=O)N(c2ccc(O)cc2)C1=O | 31% (inactive) | 7% |
| Oc1ccc(-c2nnc(-c3ccccc3)c(-c3ccccc3)n2)cc1 | 38% (inactive) | 25% |
| CCN1CCc2nc(NC(=O)Cc3ccc4c(c3)OCCO4)sc2C1 | 26% (inactive) | 4% |
| COC(=O)c1cc(-c2c(C)oc3cc(O)ccc3c2=O)c(C)o1 | 12% (inactive) | 1% |
| COc1cccc(-c2nnc(NC(=O)Cc3cccs3)s2)c1 | 30% (inactive) | 47% |
| CCOC(=O)c1ccc(NC(=O)CSc2nc(C)cc(=O)[nH]2)cc1 | 30% (inactive) | 2% |
| Nc1ccc(-c2nc3c(Cl)c(N)ccc3[nH]2)cc1 | 66% (inactive) | 32% |
| C/C(=N\Nc1ccc([N+](=O)[O-])cc1)c1cccc(N)c1 | 14% (inactive) | 24% |
| C1CCC(c2nn3c(-c4n[nH]c5c4CCC5)nnc3s2)CC1 | 61% (inactive) | 19% |
| CS(=O)(=O)c1ccc2nc(NC(=O)CCC(=O)c3cccs3)sc2c1 | 62% (inactive) | 9% |
| CCOC(=O)C1=c2/c(=C/c3ccccc3OC)c(N)c(C#N)n2C(=O)C(c2ccccc2OC)S1 (stereo not drawn) | 34% (inactive) | 46% |
| Cc1nn(-c2ccc(Cl)cc2)c2sc(C(=O)N3CCN(c4ccccn4)CC3)cc12 | 50% (inactive) | 40% |
| Oc1ccc(/C=N/n2c(-c3ccco3)csc2=Nc2cccnc2)c(O)c1 | 20% (inactive) | 18% |
| O=C(CCCn1c(=S)[nH]c2cc3c(cc2c1=O)OCO3)N1CCN(c2ccc(Cl)cc2)CC1 | 0% (inactive) | 56% |
